# Assay results from PubChem BioAssay (NCATS).
# Several values for one entry are separate records, joined by “and”; a condition that tells them apart may be missing. Identical values can stand only once. Results filed as inconclusive are left out. Values without a mark were called inactive. Calls come from the whole dose curve; as a rule, active = well fitted activation curve with a large enough effect; inconclusive = small, poorly fitted or top-dose-only effect; inactive = no such curve, though single readings can be large or run the other way.
# Target: Cellular tumor antigen p53 (Homo sapiens) (UniProt P04637)
# Experiment: Primary qHTS for small molecule compounds that upregulate eGFP-tagged delta133p53alpha (in N-terminal) cells. (AID 2060322);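 note: series mostly up to about 56 µM; 0% = DMSO vehicle and 100% = reference activator; nearly all actives have a fitted effect of over 75% in size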
# Conditions: NCI-H358 eGFP-delta133p53alpha fluorescence, 24 h; activation: active compounds read high
# Summary of the method: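 NCI-H358 cells pre-induced 24 h with 10 ng/ml doxycycline for eGFP-delta133p53alpha, plated dox-free and exposed 24 h at 37C to titrated compounds. Fixed, Hoechst-stained; gated GFP peak intensity by laser scanning cytometry, normalized to DMSO (0%) and 57.5 uM 5-azacytidine (100%).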
# Cellular tumor antigen p53 (Homo sapiens), sequence (P04637 whole entry, looked up): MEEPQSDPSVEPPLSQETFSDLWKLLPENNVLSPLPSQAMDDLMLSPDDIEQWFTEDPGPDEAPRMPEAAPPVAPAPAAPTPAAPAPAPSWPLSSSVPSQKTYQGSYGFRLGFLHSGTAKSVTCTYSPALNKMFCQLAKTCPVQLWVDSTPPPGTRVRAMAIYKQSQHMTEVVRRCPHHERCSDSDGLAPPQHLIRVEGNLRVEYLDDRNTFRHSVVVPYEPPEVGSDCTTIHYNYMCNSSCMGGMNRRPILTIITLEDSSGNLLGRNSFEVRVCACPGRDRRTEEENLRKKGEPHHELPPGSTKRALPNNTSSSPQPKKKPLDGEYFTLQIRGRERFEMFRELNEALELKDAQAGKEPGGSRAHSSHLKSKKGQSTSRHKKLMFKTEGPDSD
row,SMILES,activation
1,C[C@]12CC[C@H](O)CC1=CC[C@@H]1[C@H]2CC[C@]2(C)C(c3cccnc3)=CC[C@H]12,-11.6%
2,COc1cc(C(=O)NCc2ccc(OCCN(C)C)cc2)cc(OC)c1OC,1.67%
3,CCCCCCCCCCCCCC[N+](C)(C)Cc1ccccc1,27.6%
4,CN(C)CCOc1ccc(-c2nc(-c3ccc4c(c3)CCC4=NO)c(-c3ccncc3)[nH]2)cc1,-18.7%
5,CC(C)n1c(C=C[C@H](O)C[C@H](O)CC(=O)O)c(-c2ccc(F)cc2)c2ccccc21,-24.6%
6,CCOC(=O)N1CCN([N+]([O-])=NOc2ccc([N+](=O)[O-])cc2[N+](=O)[O-])CC1,8.17%
7,CCCCCCCCOc1ccccc1C(=O)Nc1ccc(C(=O)OCC[N+](C)(CC)CC)cc1,-5.01%
8,C[N+](C)(C)CC(O)CC(=O)[O-] (stereo not given),7.53%
9,CN(C)c1cc(NC(=O)CNC(C)(C)C)c(O)c2c1C[C@@H]1C[C@H]3[C@H](N(C)C)C(=O)C(C(N)=O)=C(O)[C@@]3(O)C(=O)C1=C2O,-7.92%
10,O=C(C1CCCCC1)N1CC(=O)N2CCCc3ccccc3C2C1 (stereo not given),4.18%
11,Nc1ccc(S(=O)(=O)Nc2ncccn2)cc1,-6.74%
12,CN(C)C(=N)N=C(N)N,2.2%
13,Cc1cc(CCCOc2c(C)cc(-c3noc(C(F)(F)F)n3)cc2C)on1,19.8%
14,C[C@@]12C[C@@]3(O)O[C@@H](O1)[C@]1(COC(=O)c4ccccc4)[C@@H]3C[C@@]12O[C@@H]1O[C@H](CO)[C@@H](O)[C@H](O)[C@@H]1O,35.7%
15,C[C@@H]1[C@H](C)CC[C@]2(C(=O)O)CC[C@]3(C)C(=CC[C@@H]4[C@@]5(C)C[C@@H](O)[C@H](O)[C@@](C)(CO)[C@H]5CC[C@]43C)[C@@H]12,36.3%
16,O=C(NCN1CCOCC1)c1cnccn1,-15.3%
17,NCC(=O)O,13%
18,CNCCc1ccccn1,5.02%
19,Cc1ccc(/C=N/n2c(-c3ccccc3)csc2=S)cc1,24.3%
20,CCOc1ncc(F)c(=O)[nH]1,3.95%

row,SMILES,activation
1,CCCCCCCC(=O)OCC(COC(=O)CCCCCCC)OC(=O)CCCCCCC,-13.4%
2,CC(=O)Nc1ncc([N+](=O)[O-])s1,-1.69%
3,CN1CCCN=C1COC(=O)C(O)(c1ccccc1)C1CCCCC1 (stereo not given),2.51%
4,CC=CC(=O)N(CC)c1ccccc1C,-8.73%
5,O=c1ccn([C@@H]2O[C@H](CO)[C@H](O)[C@H]2O)c(=O)[nH]1,8.95%
6,O=C1NC(=O)C(=Cc2ccc3c(c2)OC(F)(F)O3)S1,27.2%
7,CC1(C)S[C@@H]2[C@H](N=CN3CCCCCC3)C(=O)N2[C@H]1C(=O)O,-11.9%
8,CC(C)=CCC/C(C)=C/CC/C(C)=C/CCC(=O)OC/C=C(\C)CCC=C(C)C,0.565%
9,OC(CCN1CCCCC1)(c1ccccc1)c1ccccc1,1.69%
10,CCNC(=O)[C@H]1O[C@@H](n2cnc3c(N)nc(NCCc4ccc(CCC(=O)O)cc4)nc32)[C@H](O)[C@H]1O,29.2%
11,O=C1CC2(CCCC2)CC(=O)N1,-7.34%
12,CC(=O)Nc1c(I)cc(I)c(C(=O)O)c1I,-3.95%
13,CCN(CC)CCOC(=O)C1(c2ccccc2)CCCC1,3.35%
14,COc1ccc2c(c1)c(CC(=O)OCC(=O)O)c(C)n2C(=O)c1ccc(Cl)cc1,-15.1% and 5.95%
15,CN1CCc2cccc3c2[C@H]1Cc1ccc(O)c(O)c1-3,21.8%
16,COC(=O)C1=C(C)NC(C)=C(C(=O)OCCc2ccc(N3CCN(C(c4ccccc4)c4ccccc4)CC3)cc2)C1c1cccc([N+](=O)[O-])c1 (stereo not given),-15.9%
17,CCCCc1nc(Cl)c(CO)n1Cc1ccc(-c2ccccc2-c2nn[nH]n2)cc1,-19.2%
18,CCCN1CCCC[C@H]1C(=O)Nc1c(C)cccc1C,9.6%
19,CCCCCCc1ccc(O)cc1O,3.35%
20,O=C(OCCN1CCOCC1)C1(c2ccccc2)CCCCC1,-19.6%
